# High-throughput results: PubChem, several laboratories
# MITF act: increases MITF-driven TRPM1 promoter luciferase signal; SK-MEL-5 TRPM1-promoter luciferase, 24 h; % of positive control, neutral wells = 0; activation, % at 12.5 µM; hit rate 0.75% among 300,000; AID 588334;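 active = mean activation of at least 80% with every replicate also reaching 80%; inconclusive = mean reaches 80% but some replicate falls short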;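 note: 0% = neutral control wells and 100% = parthenolide positive control wells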
# MLL AF4-AF9 inh: MLL-AF4/AF9 protein interaction inhibition | P42568 | inhibition, % at 10 µM | hit rate 0.47% among 350,000 | AID 651704 | AlphaScreen, biotin-AF4 peptide binding to FLAG-AF9;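 active = every replicate reaching a set inhibition limit, whatever the replicate mean, cut at about 25% in these data; inconclusive = mean inhibition reaches that limit but some replicates miss it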;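 note: 0% = plate neutral control median and 100% = total signal loss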
# SMARCA2 act: activators of SMARCA2 function. MG213 cells, MMTV-luciferase reporter, dexamethasone, overnight. activation, % at 9.1 µM. hit rate 1% among 370,000. AID 652017; in the data active = activation above about 7.8%;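 note: 0% = vehicle wells and 100% = reference activator wells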
# Wnt bcat act: activates Wnt/beta-catenin signaling in a reporter cell assay; activator, plate reader; activation, % at 9.35 µM; hit rate 1.2% among 300,000; in the data active = activation above about 30%, passing the limit was not always enough; inconclusive = no clear call, values can overlap the other calls;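 note: 0% = neutral control wells and 100% = positive control wells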
# esBAF inh: blocks esBAF chromatin remodeling in mouse ES cells. AID 602393. hit rate 2% among 350,000. Bmi1-luciferase knock-in reporter, 24 h; 100% = twice the neutral-well signal. reporter increase, % at 12.5 µM; in the data active = activation above about 40%; inconclusive = no clear call, values can overlap the other calls;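 note: 0% = median of the plate's neutral control wells and 100% = double that signal; a rise in the Bmi1 reporter signal indicates esBAF inhibition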
# FGF22 binding: binders of recombinant human FGF22 by thermal shift. Q9HCT0. SYPRO orange fluorescence; percent of sucrose octasulfate shift, DMSO zero. activity (Tm shift, normalised), % at 9.99 µM. hit rate 1.5% among 340,000. AID 651658;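 active = mean Tm shift, scaled 0 neutral to 100 positive control, at about 1.3% or above, every replicate too, limit read from the data; inconclusive = no clear call, values can overlap the other calls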
# Target sequence (Q9HCT0 whole entry, looked up): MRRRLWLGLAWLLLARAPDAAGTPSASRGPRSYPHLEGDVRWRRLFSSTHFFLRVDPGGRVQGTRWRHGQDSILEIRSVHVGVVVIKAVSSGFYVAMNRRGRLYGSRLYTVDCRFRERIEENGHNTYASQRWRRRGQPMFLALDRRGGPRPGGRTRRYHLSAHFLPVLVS
# * = called active by the depositor; ? = inconclusive; . = no result shown. The list is not random: actives were taken first. Their share in the collection is about 4.3%.
SMILES,MITF act,MLL AF4-AF9 inh,SMARCA2 act,Wnt bcat act,esBAF inh,FGF22 binding
OC(c1ccccc1)c1ncc(-c2ccccc2Cl)[nH]1 (stereo unspecified),.,4,7.9*,3,?,0
C[C@H]1CCCCO[C@H](CN(C)C(=O)Nc2ccc(F)cc2)[C@@H](C)CN([C@@H](C)CO)C(=O)c2cc(NC(=O)CCCN(C)C)ccc2O1,.,0,.,.,3,0
Clc1ccc(-c2nnc(-c3cccnc3)o2)cc1,.,-1,3,9,47*,0
CC(=O)C(C)Oc1ccc2c3c(c(=O)oc2c1)CCCCC3 (stereo unspecified),?,.,6,.,66*,.
CC1(C)Oc2cc(N)c([N+](=O)[O-])cc2O1,12,.,2,.,-36,.
Cc1cc(C)c(OCC(=O)Nc2cccc(O)c2)cc1C,?,.,2,.,55*,.
O=C1OCCN1/N=C/c1ccc([N+](=O)[O-])o1,-20,-6,0,-3,-5,0
O=C(Nc1nnc(-c2ccco2)o1)c1ccc(S(=O)(=O)N2CCCC2)cc1,-11,4,-2,-2,.,43*
COc1ccc(-c2cc(C(=O)Nc3cc(OC)c(OC)c(OC)c3)[nH]n2)c(C)c1,.,-1,-1,1,4,0
O/C(=C\c1ccc2ccccc2n1)c1ccc(O)cc1O,20,-1,0,43*,-30,0
C[C@H]1CN([C@@H](C)CO)C(=O)c2cccc(NS(=O)(=O)c3ccc(Cl)cc3)c2O[C@H]1CN(C)C,.,-1,.,.,-4,0
COc1cc(NC(=O)C/C(C)=N/NC(=O)c2ccccn2)c(OC)cc1Cl,-1,0,3,-3,24,0
COc1ccccc1N1CCN(C(=O)c2ccc(-c3nc4ccccc4s3)o2)CC1,38,13,4,-2,24,0
COc1ccc(N2CCN(C(=O)c3ccc(-c4nc5ccccc5s4)o3)CC2)cc1,20,1,0,4,43*,0
CC(=O)Nc1cccc(-c2nc3ccccc3o2)c1,.,-10,0,4,35,0
CCc1ccc(CNc2ccc3c(c2)ncn3CC)cc1,91*,16,1,29,75*,0
N/C(=N\OC(=O)c1cccs1)c1ccc(Cl)cc1,.,.,1,57*,14,0
O=C(Nc1nnc(-c2ccc(F)cc2)s1)Nc1ccccc1F,.,0,-1,7,.,0
CC(=O)N(C)C[C@@H]1[C@H](c2ccc(-c3ccccc3F)cc2)[C@H](CO)N1C(C)=O,.,-2,.,.,.,.
CC1(C)C2CC=C(/C=N/NC(=O)c3ccccc3Br)C1C2 (stereo unspecified),-6,-5,4,-3,.,43*
O=C(COc1cc(F)ccc1[N+](=O)[O-])Nc1ccc(N2CCOCC2)cc1,0,3,1,2,.,0
CCc1nc2ccc(C(=O)NC3CCN(C)CC3)cn2c1N(C)CCC(C)C,.,4,5,-3,-4,0
CC(=O)N1CC2(C1)[C@@H](c1ccc(-c3cccc(F)c3)cc1)[C@@H](CO)N2CC1CC1,.,-1,.,.,.,.
O=C(Nc1ccc2c(c1)[C@H]1C[C@H](CC(=O)N3CCc4ccccc4C3)O[C@@H](CO)[C@H]1O2)c1ccc2c(c1)OCO2,.,3,.,.,22,0
CCCCOCCCNC(=O)C[C@H]1C[C@@]2(C(=O)OC)C(=C[C@H](C(C)(C)C)O[C@@H]2C)N(Cc2ccc3c(c2)OCO3)C1=O,.,4,-7,-2,.,0
SMILES,MITF act,MLL AF4-AF9 inh,SMARCA2 act,Wnt bcat act,esBAF inh,FGF22 binding
O=C(COC(=O)c1ccc(Br)cc1)NCC1CCCO1 (stereo unspecified),16,-1,-3,-1,-8,0
O=C(Nc1ccc2ccccc2c1)c1ccccc1[N+](=O)[O-],32,2,7,24,51*,0
COc1ccc(C(=O)C[n+]2cn(C(F)F)c3ccccc32)c(F)c1,13,-5,4,14,52*,0
C[C@@H]1CN([C@@H](C)CO)C(=O)c2cccc(NS(=O)(=O)c3ccccc3)c2O[C@H]1CN(C)C,.,-2,.,.,-2,0
O=C(CSC1CCc2ccccc21)NNC(=O)Nc1ccc(Cl)cc1 (stereo unspecified),.,-1,0,38*,.,0
COc1ccc2c(c1)CCc1c(C(=O)NCC(C)C)noc1-2,109*,1,-1,53*,21,0
Cc1ccc(OCCSc2ncnc3nc[nH]c23)cc1,90*,.,3,.,.,.
CN1C(=O)c2cc(NC(=O)c3ccc(Cl)cc3)ccc2OC[C@H]2O[C@@H](CC(=O)O)CC[C@H]21,.,-3,.,.,9,.
O=c1c2cc(N3CCOCC3)ccc2[nH]c(=S)n1Cc1ccc(Cl)cc1,60,.,0,.,54*,.
CN1C[C@@H]2[C@H](c3ccccc31)[C@H](CO)N2Cc1ccccc1,.,.,.,.,-4,.
O=C(COc1ccc(C(=O)NCc2cccnc2)cc1)Nc1cccc(C(F)(F)F)c1,-7,0,-1,-9,-16,0
Cc1c(-c2cccc(NC(=O)c3ccco3)c2)nc2ncccn12,6,-2,-3,5,.,44*
O=C(C[C@H]1CC[C@H]2[C@@H](COC[C@@H](O)CN2S(=O)(=O)c2cccc(Cl)c2)O1)Nc1ccc(-c2ccccc2)cc1,.,-3,.,.,2,.
COc1cc(N)ccc1NC(=O)c1cc2ccccc2o1,.,-4,5,24,8,0
Cc1noc(/C=C/c2ccccn2)c1[N+](=O)[O-],.,-3,-1,0,48*,0
COC(=O)c1sccc1NC(=O)c1ccc(C)cc1,-12,-4,-4,6,4,0
CCOc1ccc(NC(=O)c2ccccc2-c2ccccc2C(=O)O)cc1,85*,0,3,13,27,0
CC(C)(C)[S@](=O)N1Cc2cc(C(=O)NCc3ccccc3F)nc(-c3cccc(-c4cncnc4)c3)c2[C@@H]1CCO,.,5,.,.,3,0
Cc1ccc(SCc2[nH]nc3c2C2(CCSCC2)C(C#N)=C(N)O3)cc1,-1,.,-2,.,-2,.
O=C(Nc1ccc(F)cc1)C(c1cccc(F)c1)N1CCN(C(=O)c2ccco2)CC1 (stereo unspecified),.,.,2,0,.,0
O=C(NCCc1cccs1)c1cccs1,?,0,3,11,61*,0
CC(C)(C)c1ccc(NC(=O)c2ccc(=O)[nH]n2)cc1,97*,2,1,33*,14,0
C[C@@H]1CCCCO[C@H](CN(C)C(=O)NC2CCCCC2)[C@H](C)CN([C@H](C)CO)C(=O)c2cc(NS(=O)(=O)c3ccccc3)ccc2O1,.,1,.,.,5,-1
O=c1[nH]c(CCl)nc2cc(-c3ccc(F)cc3)sc12,2,-1,3,26,.,0
